In PubChem BioAssay (Tox21):
Records with an inconclusive call do not appear. Activity calls are given as the source filed them. Unless noted, the call rests on the fitted dose curve; in most records, active means well fitted curve in the direction sought with a large enough effect in the repeat runs; inconclusive means weak or mixed curves; inactive means no such curve, though single readings can be large; an effect the other way counts as inactive or inconclusive.

Key:
[1] = qHTS assay to identify small molecule antagonists of the progesterone receptor (PR) signaling pathway - cell viability counter screen (AID 1346798); further: series mostly up to about 92 µM; nearly all actives have a fitted effect of over 50% in size
Outline: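 PR-UAS-bla HEK293T cells, 3,000/well in 2% charcoal-stripped FBS medium, dosed with compounds plus R5020 agonist and incubated 16 h at 37C. Viability then measured in the same wells by CellTiter-Glo luminescence after 30 min at RT.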

[2] = qHTS assay to identify small molecule agonists of the progesterone receptor (PR) signaling pathway - cell viability counter screen (AID 1346799; calls by dose curve; further: nearly all actives have a fitted effect of over 45% in size)
Outline: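 Counter screen in the PR-UAS-bla HEK293T wells (2% charcoal-stripped FBS, 16 h compound exposure at 37 C) after the bla read. CellTiter-Glo added, 30 min at room temperature, luminescence read as cell viability.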

[3] = qHTS assay to identify small molecule antagonists of the TGF-beta/Smad signaling pathway - cell viability counter screen (AID 1346824); further: nearly all actives have a fitted effect of over 50% in size
Outline: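 SBE-bla HEK 293T cells were plated overnight at 37 C, then given compounds in DMSO plus TGF-beta1 (added as 0.25 ng/mL solution) for 5 hr. After the bla read, CellTiter-Glo was added to the same wells and luminescence read after 30 min at room temperature.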

[4] = qHTS assay to identify small molecule agonists of the TGF-beta/Smad signaling pathway - cell viability counter screen (AID 1346829); further: top concentration of the series differs between compounds; nearly all actives have a fitted effect of over 45% in size
Outline: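 In parallel with the Smad reporter read, viability of HEK 293T cells stably carrying SBE-bla is quantified by ATP luminescence following 5 hr compound treatment.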

[5] = qHTS assay to identify small molecule agonists of the TGF-beta/Smad signaling pathway (AID 1346859; active means well fitted activation curve with a large enough effect in the signal ratio in the repeat runs, not every such curve was filed as active; the % refers to the signal ratio; further: series mostly up to about 77 µM)
Outline: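 SBE-bla HEK293T cells plated overnight, then compound exposure for 5 h at 37 C. Beta-lactamase reporter read with LiveBLAzer B/G FRET substrate after 2 h at room temperature, fluorescence at 405 nm excitation, 460/530 nm emission.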

[6] = target: Thyrotropin-releasing hormone receptor (Homo sapiens) (UniProt P34981); assay: qHTS assay to identify small molecule antagonists of the thyrotropin-releasing hormone receptor (TRHR) signaling pathway (AID 1346877; active means well fitted inhibition curve with a large enough effect in the repeat runs, not every such curve was filed as active; further: series mostly up to about 51 µM)
Thyrotropin-releasing hormone receptor (Homo sapiens), sequence (P34981 whole entry, looked up): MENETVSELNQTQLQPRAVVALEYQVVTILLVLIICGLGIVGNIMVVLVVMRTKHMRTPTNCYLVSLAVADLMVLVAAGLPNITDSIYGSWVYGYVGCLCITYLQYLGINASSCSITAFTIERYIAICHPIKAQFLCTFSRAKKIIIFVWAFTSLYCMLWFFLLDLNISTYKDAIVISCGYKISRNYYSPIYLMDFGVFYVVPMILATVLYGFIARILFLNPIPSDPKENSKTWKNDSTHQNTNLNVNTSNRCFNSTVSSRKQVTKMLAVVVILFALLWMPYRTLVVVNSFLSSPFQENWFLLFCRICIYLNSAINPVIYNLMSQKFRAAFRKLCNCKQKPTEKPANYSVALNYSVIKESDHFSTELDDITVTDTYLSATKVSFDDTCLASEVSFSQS
Outline: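 Calcium signal in dye-loaded TRHR/HEK293 cells; compounds added 5 min before TRH (1 nM final); fluorescence monitored 3 min at 1 s steps.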

[7] = target: Thyrotropin-releasing hormone receptor (Homo sapiens) (UniProt P34981); assay: qHTS assay to identify small molecule agonists of the thyrotropin-releasing hormone receptor (TRHR) signaling pathway (AID 1346891; calls by dose curve; further: series mostly up to about 58 µM)
Outline: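 HEK293 cells expressing TRHR plated 18 h at 37 C/5% CO2, calcium dye-loaded 2 h at 37 C, then compound added (agonist mode); kinetic calcium fluorescence read 3 min at 1 s intervals; 15 concentrations in triplicate.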

[8] = Human pregnane X receptor (PXR) small molecule agonists, qHTS cell viability counter screen (AID 1346977); further: nearly all actives have a fitted effect of over 50% in size
Outline: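 PXR-Luc HepG2 cells (2,000/well, 5% charcoal-stripped FBS) preincubated 5 hr, then exposed to compounds 24 hr at 37 C. Viability read in the same wells by CellTiter-Fluor fluorescence, reagent added at 23 hr, 1 hr incubation.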

[9] = Caspase-3/7 induction in HepG2 cells by small molecules, qHTS assay (AID 1346978); further: nearly all actives have a fitted effect of over 15% in size
Outline: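 Wild-type HepG2 cells (2,000/well) were settled 5 h at 37 C, 5% CO2, then exposed to compounds in DMSO for 17 h. Caspase-3/7 activity was read by luminescence 30 min after adding Caspase-Glo 3/7 reagent at room temperature.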
On the % scale 0 is the no-effect control and ±100 the full control effect.

CN(C)C(=O)Oc1cccc([N+](C)(C)C)c1
inactive: Potency [1] | Potency [2] | outcome [3] | outcome [4] | outcome [5] | outcome [6] | Potency [7] | Potency [8]

[K+]
inactive: Potency [1] | Potency [2] | outcome [3] | outcome [4] | outcome [5] | outcome [6] | Potency [7] | outcome [9]

CCOC(=O)COC(=O)c1ccccc1C(=O)OCC
inactive: Potency [1] | Potency [2] | outcome [3] | outcome [4] | outcome [6] | Potency [7] | Potency [8] | outcome [9]

CCCCOCCOC(=O)CCCCCCCCC(=O)OCCOCCCC
inactive: Potency [1] | Potency [2] | outcome [3] | outcome [4] | outcome [5] | outcome [6] | Potency [7] | Potency [8] | outcome [9]

CN1CC(=O)N/C1=N/C(=O)Nc1cccc(Cl)c1
inactive: Potency [1] | Potency [2] | outcome [3] | outcome [4] | outcome [5] | outcome [6] | Potency [7] | Potency [8] | outcome [9]

NC(N)=NCCN1CCCCCCC1
inactive: activity change, negative = cytotoxicity [1] -0.514% [at 0.348 µM] | activity change, negative = cytotoxicity [2] 0.507% [at 0.349 µM] | viability change, negative = cytotoxic [3] 2.08% [at 0.29 µM] | activity change, negative = cytotoxicity [4] -17.1% [at 0.29 µM] | activation [5] 0.678% [at 0.29 µM] | activity change, negative = cytotoxicity [8] -0.749% [at 0.349 µM]

CCN[C@@H]1C[C@H](N)[C@@H](OC2OC(CN)=CCC2N)[C@H](O)[C@H]1O[C@H]1OC[C@](C)(O)[C@H](NC)[C@H]1O (stereo not given in full)
inactive: activity change, negative = cytotoxicity [1] 4.73% [at 0.348 µM] | activity change, negative = cytotoxicity [2] -2.08% [at 0.349 µM] | viability change, negative = cytotoxic [3] 6.56% [at 0.29 µM] | activity change, negative = cytotoxicity [4] -2.15% [at 0.29 µM] | activation [5] -2.06% [at 0.29 µM] | activity, negative = inhibition [6] 0.737% [at 0.194 µM] | activation [7] -0.947% [at 0.218 µM] | activity change, negative = cytotoxicity [8] 1.73% [at 0.349 µM] | caspase activation [9] 0.0658% [at 0.349 µM]

CC(=O)N1C[C@H](O)C[C@H]1C(=O)O
inactive: Potency [1] | Potency [2] | outcome [3] | outcome [4] | outcome [5] | outcome [6] | Potency [7] | Potency [8] | outcome [9]

NS(=O)(=O)Cc1noc2ccccc12
inactive: Potency [1] | Potency [2] | outcome [3] | outcome [4] | outcome [5] | Potency [8] | outcome [9]

C[C@@H]1C[C@H]2[C@@H]3C[C@H](F)C4=CC(=O)C(Cl)=C[C@]4(C)[C@@]3(F)[C@@H](O)C[C@]2(C)[C@@]1(O)C(=O)CO
inactive: Potency [1] | outcome [3] | outcome [4] | outcome [5] | outcome [6] | Potency [7] | Potency [8]

CCNS(=O)(=O)c1ccc(C)cc1
inactive: Potency [1] | outcome [3] | outcome [4] | outcome [5] | outcome [6] | Potency [7] | outcome [9]

CC(C)(C)OC(=O)c1cccc(N)c1
inactive: Potency [1] | outcome [3] | outcome [5] | outcome [6] | Potency [7] | Potency [8] | outcome [9]

CC1OC1C1CCC2(C)OC2C1 (stereo not given)
inactive: Potency [1] | outcome [3] | outcome [4] | outcome [5] | outcome [6] | Potency [7] | outcome [9]

COc1cccc(OC)c1C(=O)N[C@@H]1C(=O)N2[C@@H]1SC(C)(C)[C@@H]2C(=O)O
inactive: Potency [2] | outcome [3] | outcome [4] | outcome [5] | Potency [8] | outcome [9]

CCCCCCC#CC(=O)OC
inactive: Potency [1] | outcome [3] | outcome [4] | outcome [5] | outcome [6] | Potency [7] | Potency [8] | outcome [9]

COC(=O)Nc1ccc(Cl)c(Cl)c1
inactive: Potency [1] | outcome [3] | outcome [4] | outcome [5] | outcome [6] | Potency [7] | Potency [8]

CC(C)c1ccc2ncccc2c1
inactive: Potency [1] | Potency [2] | outcome [3] | outcome [5] | Potency [8]

O=C1c2ccccc2C(=O)c2cc(O)ccc21
inactive: outcome [3] | outcome [4] | outcome [5] | outcome [9]

Cc1ncc([C@@H](CCCCCCc2ccc3c(n2)NCCC3)CC(=O)O)cn1
inactive: Potency [1] | outcome [3] | outcome [4] | outcome [5] | outcome [6] | Potency [7] | Potency [8] | outcome [9]

CC(=O)OCC(=O)[C@@]1(O)[C@H](C)C[C@H]2[C@@H]3CCC4=CC(=O)C=C[C@]4(C)[C@@]3(F)[C@@H](O)C[C@@]21C
inactive: Potency [1] | outcome [3] | outcome [4] | outcome [5] | outcome [6] | Potency [7] | Potency [8] | outcome [9]

CN(C)CCCN(C)CCCN(C)C
inactive: Potency [2] | outcome [3] | outcome [5] | outcome [6] | Potency [7] | outcome [9]

COCCOCC(OC)OC
inactive: Potency [1] | outcome [3] | outcome [4] | outcome [5] | outcome [6] | Potency [7]

COc1cc2c(cc1OC)-c1cc3ccc(OC)c(OC)c3c[n+]1CC2
inactive: Potency [2] | outcome [3] | outcome [4] | outcome [6] | Potency [7] | outcome [9]

O=C1NC(=O)C2CC=CCC12 (stereo not given)
inactive: Potency [2] | outcome [3] | outcome [5] | outcome [6] | Potency [7] | Potency [8] | outcome [9]

O=[N+]([O-])c1cncn1CCN1CCOCC1
inactive: Potency [1] | outcome [3] | outcome [4] | outcome [5] | outcome [6] | Potency [7] | Potency [8] | outcome [9]
